The campaign covered roughly 310,000 compounds. About 14,000 (4.5%) showed an effect of 50% or more. Effects have a minus sign here. Only a selection was taken, and strong results are over-represented in it overall.
Each compound was assayed against human ether-à-go-go-related gene (hERG) potassium channel (human, UniProt Q12809) (assay: primary screen, population patch clamp on CHO cells stably expressing hERG; higher = less effect of the substance).
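Also: peak tail current of the secondary pulse compared with the same well before compound.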

Sequence of human ether-à-go-go-related gene (hERG) potassium channel (Q12809 whole entry, looked up): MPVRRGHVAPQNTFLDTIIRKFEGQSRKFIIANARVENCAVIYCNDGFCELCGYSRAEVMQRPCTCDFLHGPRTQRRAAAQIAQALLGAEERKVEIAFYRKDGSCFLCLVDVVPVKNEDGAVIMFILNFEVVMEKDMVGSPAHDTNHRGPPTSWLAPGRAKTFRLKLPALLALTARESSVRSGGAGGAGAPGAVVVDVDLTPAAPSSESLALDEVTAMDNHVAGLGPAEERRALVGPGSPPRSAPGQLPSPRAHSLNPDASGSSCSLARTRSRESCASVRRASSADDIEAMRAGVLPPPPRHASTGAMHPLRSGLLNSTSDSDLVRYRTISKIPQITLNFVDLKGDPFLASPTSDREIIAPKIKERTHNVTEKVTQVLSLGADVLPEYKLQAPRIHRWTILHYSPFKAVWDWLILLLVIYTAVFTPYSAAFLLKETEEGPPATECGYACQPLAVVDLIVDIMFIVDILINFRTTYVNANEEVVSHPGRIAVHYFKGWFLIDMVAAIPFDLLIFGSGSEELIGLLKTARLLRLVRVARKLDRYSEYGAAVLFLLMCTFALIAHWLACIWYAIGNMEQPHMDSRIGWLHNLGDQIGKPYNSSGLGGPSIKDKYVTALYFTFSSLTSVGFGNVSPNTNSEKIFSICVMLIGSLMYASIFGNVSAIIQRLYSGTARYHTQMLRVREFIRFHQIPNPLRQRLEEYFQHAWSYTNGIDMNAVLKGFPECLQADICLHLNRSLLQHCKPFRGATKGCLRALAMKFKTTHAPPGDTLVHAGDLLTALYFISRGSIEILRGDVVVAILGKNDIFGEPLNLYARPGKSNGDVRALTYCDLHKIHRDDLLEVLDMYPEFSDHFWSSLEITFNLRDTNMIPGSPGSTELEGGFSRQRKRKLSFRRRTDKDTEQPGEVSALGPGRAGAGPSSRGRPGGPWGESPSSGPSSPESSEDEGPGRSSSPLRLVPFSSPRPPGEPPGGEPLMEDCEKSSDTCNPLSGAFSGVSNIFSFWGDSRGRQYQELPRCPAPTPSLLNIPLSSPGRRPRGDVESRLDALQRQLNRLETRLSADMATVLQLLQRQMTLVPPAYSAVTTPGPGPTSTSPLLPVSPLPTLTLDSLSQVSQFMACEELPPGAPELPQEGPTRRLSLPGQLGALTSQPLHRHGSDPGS

Structure (SMILES)	hERG current change (%, negative = inhibition) at 10uM [%]
COc1ccc(N2CCN(C(=O)C34CCC(C)(C(=O)C3)C4(C)C)CC2)cc1 (stereo not shown)	-0.453
CSc1ccccc1OCc1cc(C(=O)NCCn2nc(C)cc2C)no1	-0.00922
CCOC(=O)CNC(=O)N1CCC(CCOc2ccccc2)(C(=O)OCC)CC1	1.83
CCNC(=O)NC(=O)COC(=O)c1ccccc1SCC(=O)NC(=O)NCC	3.64
CCOC(=O)c1c(CSc2ccsc2)n(C)c2cc(Br)c(O)c(CN(C)C)c12.Cl	-84.2
NC(=O)C(c1ccc(Sc2ccccc2)nn1)c1ccc(Cl)cc1Cl (stereo not shown)	-43.9
O=C(c1ccc(NC2=NC3CS(=O)(=O)CC3S2)cc1)N1CCN(c2ccccc2)CC1 (stereo not shown)	20.7
CCCCCCCCCCOC(=O)Cn1c(COc2cccc(C)c2)[n+](C)c2ccccc21.[Cl-]	-76
O=C(NCCc1ccncc1)Nc1cccc(Cl)c1	-3.75
O=C(O)CNC(=O)/C(=C\c1cccc([N+](=O)[O-])c1)NC(=O)c1ccco1	15.7
Cc1ccc(-c2csc(NC(=O)c3ccc([N+](=O)[O-])o3)n2)cc1	6.85
O=C(COc1coc(CN2CCN(c3ccccc3)CC2)cc1=O)NC1CCCCC1	-46.1
Cc1nc(C(C)N(C)Cc2c(C(=O)N3CCCCC3)nc3c(C)cccn23)c(C)s1 (stereo not shown)	-22.7
Cc1cc(=O)oc2cc(OCC(=O)NC3CCCC3)ccc12	-67.2
COc1ccccc1-c1ccc(=O)n(CC(=O)NC2CCc3ccccc32)n1 (stereo not shown)	5.88
Cc1ccc(-c2noc(CCC(=O)NCC3CCCO3)n2)cc1 (stereo not shown)	2
COc1ccc(N2CCN(CCN3C(=O)c4ccccc4C3=O)CC2)cc1	17.6
O=C(CCCN1C(=O)c2ccccc2C1=O)NCc1ccco1	6.15
O=C(O)c1cccc(CN2C(=O)SC(Nc3ccccc3)C2=O)c1 (stereo not shown)	2.16
CCOC(=O)N1CCC(N2C(=O)c3ccccc3C2Nc2ccc(S(=O)(=O)N3CCOCC3)cc2)CC1 (stereo not shown)	-16.7
COc1ccc2c(C(=O)c3ccc(Cl)cc3)n(CCCC(N)=O)[n+]([O-])c2c1	-55.5
O=C(c1ccc(Cl)cc1)N1CCN(CCOc2ccccc2)CC1	-60.1

Structure (SMILES)	hERG current change (%, negative = inhibition) at 10uM [%]
CCOC(=O)c1ccc(NC(=O)c2cn(CCC#N)nc2-c2ccc3c(c2)OCCO3)cc1	-4.59
CCCn1nnnc1NCc1ccc(C(C)C)cc1	4.94
CCCc1ccc(S(=O)(=O)N/N=C\c2ccc3c(c2)OCO3)cc1	-0.771
CCN(CC)S(=O)(=O)c1ccc(C)c(NC(=O)CN2CCN(C)CC2)c1.O=C(O)C(=O)O	-12.4
O=[N+]([O-])c1cc(CN2CCCCCC2)ccc1O	9.47
CN(CC(=O)Nc1ccc(Cl)c(Cl)c1)C(=O)CC1OC(=O)c2ccccc21 (stereo not shown)	-70.3
COc1nc(-c2ccccc2)c2c(c1C#N)CC(C)(C)OC2	-11.2
COc1ccccc1-c1coc2c(CN3CCCCC3C)c(O)ccc2c1=O (stereo not shown)	6.44
COc1ccc(-c2nn(CCC#N)cc2C(=O)NCc2ccccc2)cc1OC	-42.3
COc1ccc(NC(=O)CN2CCN(c3ccc(Cl)cc3)CC2)c(OC)c1	-12.7
COc1ccc(CCNC(=O)c2c(C)nc3ccccn23)cc1OC	-64.3
O=C(Nc1ccnn1C1CCN(Cc2ccc3nonc3c2)CC1)c1cccc(F)c1	-37.4
CC1CCN(C(=O)COc2ccc3ccccc3c2Br)CC1	11.8
O=C(COC(=O)COc1ccc2ccccc2c1)Nc1cc(C(F)(F)F)ccc1N1CCOCC1	7.69
C[NH+](C)CC(C)(C)CNS(=O)(=O)c1ccc(Cl)c(Cl)c1.[Cl-]	4.29
CS(=O)(=O)Nc1ccccc1C(=O)NCC1(N2CCCCC2)CCCCC1	-8.32
Cc1c(C(=O)OC2CCC(C)CC2)[nH]c2c1C(=O)CCC2 (stereo not shown)	-3.25
COc1ccc(Nc2nc(N)nc(CN3CCN(c4ccccn4)CC3)n2)cc1	-65.1
COc1ccc(OCC(O)CN2C(=O)c3ccccc3C2=O)cc1 (stereo not shown)	8.41
O=C(/C=C/Nc1ccc(S(=O)(=O)Nc2cnc3ccccc3n2)cc1)c1cccnc1	-12.9
CC(C)(C)Nc1nc(NN)nc(NC(C)(C)C)n1	11.8
COc1ccc(CCC(=O)Nc2ccc3c(c2)OCO3)cc1	2.6

Structure (SMILES)	hERG current change (%, negative = inhibition) at 10uM [%]
NC(N)=NC(=O)c1nc(Cl)c(N)nc1N	-3.88
N=c1c(C(=O)NC2CCCCC2)cc2c(=O)n3ccccc3nc2n1Cc1ccccc1	-69.8
Cl.O=C(NCCCn1ccnc1)c1ccc(S(=O)(=O)N2CCOCC2)cc1	8.09
CCOC(=O)C1=CC[C@H]2c3c(c4ccccc4n3C)C[C@H]1N2C	3.88
COc1ccc(-c2nn(CCC#N)cc2C(=O)Nc2ccccc2Br)cc1[N+](=O)[O-]	-39.6
CCC(=O)N(C(=O)CC)N1CCN(c2ccncc2S(=O)(=O)N2CCCCC2)CC1	-52.5
CCOc1ccccc1NC(=O)CSc1nnc2ccc(-c3cccnc3)nn12	-25.8
O=Cc1cn(CCC(=O)O)nc1-c1cccc(Br)c1	24.2
CSc1ccc(C(=O)C2CCCN(C(=O)c3cc(C)n(C)n3)C2)cc1 (stereo not shown)	-7.88
CC(=O)c1ccc(N2CCN(CC(O)c3ccccc3)CC2)cc1 (stereo not shown)	-11.6
CC(NC(=O)NC1CCCCC1)C(c1cccs1)N1CCN(c2ccccc2)CC1 (stereo not shown)	-48.6
CCCCc1nnc(NC(=O)CCc2ccccc2)s1	19.3
O=C(NC(=S)Nc1ccc(N2CCOCC2)cc1)c1cncc(Br)c1	19.5
C=CCC(=O)NC1CCCc2c1cnn2-c1cc(F)cc(F)c1 (stereo not shown)	-75.7
COCCn1c(Br)nc2c1c(=O)n(C)c(=O)n2C	8.14
CN(C)c1ccc(NC(=O)CN2CCN(S(=O)(=O)c3cc(Cl)ccc3Cl)CC2)cc1	-1.09
Cc1ccc(S(=O)(=O)C2(C(=O)Nc3cccc(F)c3)CC2)cc1	0.141
CCOC(=O)C1(CCOc2ccccc2)CCN(Cc2cnc(SC)nc2)CC1	-72.2
N=c1c(C(=O)NC2CCCC2)cc2c(=O)n3ccccc3nc2n1CC1CCCO1 (stereo not shown)	-83.7
C=CCc1ccccc1OCC(O)CN1CCN(c2ccccc2F)CC1.Cl (stereo not shown)	-40.9
CCn1cc(CN(C)S(=O)(=O)c2ccc3ccccc3c2)c(C)n1	-1.17
CCC(C)(C)NC(=O)Cc1ccccc1OC	23

Structure (SMILES)	hERG current change (%, negative = inhibition) at 10uM [%]
CCOCC(=O)Nc1cc([N+](=O)[O-])ccc1C	-2.36
O=C(OCc1ccccc1)c1cc(S(=O)(=O)N2CCCCC2)ccc1N1CCOCC1	-27.3
CCCCNC(=O)c1ccc(CS(=O)(=O)c2cccc(C(F)(F)F)c2)o1	-53.5
CCN1CCN(C(c2cccs2)C(C)NC(=S)NC2CCCCC2)CC1 (stereo not shown)	-60.8
CC(C)(C)NC(=O)NC(=O)CSc1nnc2ccccn12	-2.98
CCn1ccnc1CN(C)Cc1c(C(=O)N2C[C@@H](C)O[C@@H](C)C2)nc2ccc(Cl)cn12	11.6
Cn1c(=O)c2c(nc(SCC(=O)c3cccs3)n2Cc2ccc(F)cc2)n(C)c1=O	-13.2
N#CCCn1cc(C(=O)Nc2ccccc2Br)c(-c2ccc([N+](=O)[O-])cc2)n1	-46.9
Cc1cc2cc(OCc3ccccc3)ccc2n1C	18
CCC(CC)C(=O)N1CC(=O)Nc2ccc(Br)cc2C1c1ccccc1 (stereo not shown)	-73.5
O=C(Nc1cccc(F)c1)NC1CC2CCCC(C1)N2C1CC1 (stereo not shown)	-8.34
CCOc1ccc(-c2nc(C#N)c(N3CCN(C)CC3)o2)cc1	-32.5
CCC1CCCCN1C(=O)Nc1cccc(NC(=O)N2CCCCC2CC)c1 (stereo not shown)	9.57
Cc1ccc(-n2nnnc2SCC(=O)N2CCCCC2)cc1	-3.3
COc1ccc(N2CCN(C(=O)Cn3cnc4c(cnn4-c4ccc(C)cc4)c3=O)CC2)cc1	-9.24
COc1ccc(NC(=O)c2noc(C(C)C)c2[N+](=O)[O-])cc1	6.44
CNC(=S)N1CCc2cc(OC)c(OC)cc2C1COc1ccc(F)cc1 (stereo not shown)	-22.6
COCCn1nnnc1C(c1ccc(OC)c(OC)c1)N1CCN(c2nc3ccccc3s2)CC1 (stereo not shown)	-56.3
CC1(C(=O)O)COC(c2ccc(Cl)cc2)OC1 (stereo not shown)	-25.3
COC(=O)CN1C(c2cccc(Cl)c2)=Nc2ccc(Cl)cc2C1c1ccccc1 (stereo not shown)	1.61
COC(=O)c1c(C)nc(C)c(C(=O)OC)c1-c1ccc(OC)cc1	-7.69
O=C1CC(C(=O)N2CCN(c3ccc(F)cc3)CC2)CN1CCc1ccccc1 (stereo not shown)	-50.5

From article PMC4336329 (PLoS ONE, 2015)
